# From the supplement of paper PMC3334620
# The full ranking holds about 33,000 sequences; the median of “E-score (-0.5 to 0.5)” is about -0.011, and the highest 2% start at about 0.28. The sample holds the highest values, similar sequences and a random draw of the others, so the mix is not that of the screen.
# Molecular target: T1, Gcr1 (UniProt P07261)
# T1 sequence: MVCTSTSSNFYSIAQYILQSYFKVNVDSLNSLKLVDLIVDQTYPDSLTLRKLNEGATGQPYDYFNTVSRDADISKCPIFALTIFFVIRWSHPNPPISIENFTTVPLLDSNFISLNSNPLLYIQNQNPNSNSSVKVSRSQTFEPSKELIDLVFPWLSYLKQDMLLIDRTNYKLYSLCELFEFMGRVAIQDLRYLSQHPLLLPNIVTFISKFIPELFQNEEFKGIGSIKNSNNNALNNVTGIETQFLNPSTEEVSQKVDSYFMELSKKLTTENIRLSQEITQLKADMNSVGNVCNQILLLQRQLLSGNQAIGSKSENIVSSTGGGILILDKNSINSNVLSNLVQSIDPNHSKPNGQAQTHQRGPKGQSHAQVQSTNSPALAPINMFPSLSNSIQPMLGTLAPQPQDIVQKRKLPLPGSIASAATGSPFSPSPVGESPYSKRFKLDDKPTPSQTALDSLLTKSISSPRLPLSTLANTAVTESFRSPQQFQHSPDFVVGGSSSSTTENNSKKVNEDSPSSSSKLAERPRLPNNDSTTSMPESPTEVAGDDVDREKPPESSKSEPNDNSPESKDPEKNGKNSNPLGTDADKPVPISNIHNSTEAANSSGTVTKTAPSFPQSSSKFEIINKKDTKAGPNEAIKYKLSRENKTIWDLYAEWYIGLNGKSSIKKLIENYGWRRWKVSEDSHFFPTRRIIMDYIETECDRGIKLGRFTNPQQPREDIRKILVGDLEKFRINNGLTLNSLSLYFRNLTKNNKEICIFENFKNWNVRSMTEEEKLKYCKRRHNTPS
# Assay: PBM E-score (8-mer binding enrichment) (E-score (-0.5 to 0.5)); higher = stronger / more preferred TF binding
# Conditions: protein concentration: 100 nM; construct: GST-full length
# Experimental: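 Universal 'all 10-mer' protein binding microarrays (Agilent AMADID 015681) probed with GST-tagged S. cerevisiae TFs (full-length or DBD) made by in vitro transcription/translation (PURExpress), about 100-200 nM. Bound TF was detected with fluorescent anti-GST. Each ungapped 8-mer (which stands for itself and its reverse complement) is scored by the PBM enrichment score (E-score), a modified Wilcoxon-Mann-Whitney statistic from -0.5 to +0.5, computed with the Universal PBM Analysis Suite. Scale: above 0.35 generally sequence-specific binding.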
row,Sequence,PBM E-score
1,ACCACAAA,0.236
2,CCACTAAG,0.374
3,AGCTAGAG,-0.226
4,AATACCAC,0.097
5,GCGCTTAC,-0.17
6,CGAGTGCC,-0.132
7,AGGACGAG,-0.073
8,ATAGACGA,0.248
9,CCGGATGC,0.4
10,ATACGCAT,0.23
11,CGGATACG,0.0225
12,GGGCACGA,0.0341
13,CTGGATGA,0.0353
14,ACACTAAG,-0.00776
15,AGCGCCGA,0.0415
16,ATGTTGTA,0.104
17,CGTCTCCC,0.0616
18,ATACTGGA,0.373
19,GTATCTAA,0.16
20,ACACTGGA,0.264
21,TCGTATAA,0.286
22,AGGGATCC,0.286
23,GCTTACCA,-0.193
24,GAGATGCC,0.158
25,ATCGATCC,-0.0388

row,Sequence,PBM E-score
1,CCCCGTCG,0.00224
2,CACGGCCG,-0.152
3,AATTGTTA,0.116
4,GAGCCCCA,0.169
5,GGCCCGCA,-0.0485
6,ACTGGACG,0.303
7,CCTAGAGG,0.0618
8,ACCGTCCT,-0.196
9,AGCTTATG,0.0485
10,AGTGGCTG,0.312
11,ACGGCTTC,0.238
12,ATTAAAAA,0.332
13,CGCTTCGA,-0.0778
14,GAGATCCA,0.174
15,CCCGAACA,-0.00034
16,AGTCGAGC,-0.0406
17,GCGGGGCC,0.131
18,GCGCATCC,0.331
19,ATCCCCAA,0.0543
20,ACGAATCC,0.288
21,CAGGCGCA,-0.0694
22,ATGCTACG,0.0159
23,CCGCGAGC,-0.0368
24,GCAGCTGA,0.336
25,ACAGCTTA,-0.0153

row,Sequence,PBM E-score
1,AGGCTGCG,0.138
2,CCCACTCC,0.0066
3,ATGCATCA,-0.0769
4,ACCTATAA,0.0515
5,ATTTGTCC,-0.109
6,ATCCACTC,0.318
7,ACGTGTTA,-0.0746
8,ATTTTGGA,0.282
9,TGCAACCA,0.261
10,ATGGGGTA,-0.128
11,AACGCTGA,-0.0701
12,GAGGATGA,-0.0555
13,AGAGCTTC,0.267
14,ACTGAAAC,0.0485
15,CAAGACAC,0.0836
16,ACGGAGGC,-0.00955
17,AACTTCGT,0.173
18,GGGAACCC,0.336
19,GTTTTGGA,0.122
20,CCAAGCCG,-0.0556
21,CGAGCGGA,-0.113
22,GGCACCAA,0.335
23,GCTTCCAA,0.443
24,AACGCAGC,0.0364
25,CTATCGCC,-0.00847

row,Sequence,PBM E-score
1,GAGAAAGA,-0.16
2,ATTCCACA,0.247
3,AGAAAAAC,0.134
4,CGGGAGAC,0.036
5,CGCAGCCG,0.0939
6,AGCGTCTA,0.307
7,GTCCGAAA,0.212
8,CGGGCACA,-0.0928
9,CAAGCGCG,-0.0724
10,GCCACTCC,-0.045
11,GGTTTCCA,0.119
12,CCCCCGGC,-0.0149
13,ACTGGAAC,0.301
14,CCTGAGAC,-0.0674
15,AGAGCGCC,0.0412
16,GGTTCCCA,0.327
17,CTGGTATA,-0.0854
18,CCATTTTA,0.23
19,CAAAGACC,0.00996
20,ACTAATGC,0.0263
21,ATGGCATC,0.175
22,ATACTGGC,0.161
23,CGGGACCG,-0.00477
24,CAGCATCC,0.447
25,GTAGGCCA,-0.106

row,Sequence,PBM E-score
1,AAACCAGA,0.0613
2,AAAATGGG,0.29
3,CGATCTTA,-0.045
4,AGGAACCT,0.38
5,CGACCGAC,0.0935
6,ACAGTCCA,-0.304
7,CTGGCGTC,0.279
8,CCTTCTAA,-0.0438
9,ACTGTGCT,-0.231
10,CAGTCTAC,-0.0756
11,CGAGCCCA,-0.119
12,ATTGGATC,0.193
13,GGTATCTA,0.292
14,ACCCTAGT,-0.0547
15,TGGTGGAA,0.124
16,ACAGCACA,-0.109
17,ATAGTGGG,0.308
18,CGGAACCG,0.18
19,AGGGCTTG,-0.209
20,AGGCGCAG,0.157
21,ACTGCCAT,0.0395
22,CAACCGGA,0.206
23,ATCCAATA,0.303
24,CAGCTGCA,-0.0536
25,ACGTATAA,0.132

row,Sequence,PBM E-score
1,CTGATCTC,-0.125
2,GCCTTCGA,-0.126
3,GATGCCGC,0.267
4,GTGAGAAC,-0.0123
5,ATGAATCC,0.0178
6,AGAAGTTA,0.0491
7,GCTTCCGA,0.386
8,CTCCACTC,0.022
9,CAACTCAA,0.0769
10,TCATCCAA,-0.114
11,GCCATCCC,-0.173
12,CTAGCATA,0.017
13,CGGACGCA,0.0459
14,AACAGGAA,0.334
15,AGGTATCA,0.0276
16,AGAAGAAC,0.13
17,GGTGGGAA,0.0991
18,CCGGTTCG,-0.0186
19,ATTAGGCG,0.309
20,GCGTCTTA,0.239
21,AGATCAGA,-0.0273
22,GAGGAAGC,0.391
23,AGACACTA,-0.0252
24,CTGGAAAA,-0.00671
25,GTCCAGAA,0.0699

row,Sequence,PBM E-score
1,CGATGGGC,-0.0735
2,TAGAAACA,0.112
3,CATCCAAA,0.298
4,GGCTTTCA,-0.109
5,TATTTGGA,0.313
6,AACAATGT,0.0351
7,AAGAAGCT,0.386
8,CATGCCTA,-0.112
9,CTAGACCC,-0.0797
10,AATGAGTA,0.143
11,AGCTTCCC,0.378
12,ATGTTGTC,-0.117
13,CCAGTAAG,0.222
14,CCTTAAAG,0.0175
15,GATTAAAA,0.249
16,GAAGACGC,0.304
17,ATACCTGC,0.115
18,ACATCTAC,-0.0726
19,CGGGCTTC,0.415
20,AGGGGAAC,-0.00862
21,CAGCTTGC,-0.267
22,ACTCTTCT,0.0323
